15 molecules from PubChem BioAssay (NCATS) can be followed below.

Experiment [1] in a line: qHTS for identification of novel therapeutic agents for treatment of microphthalmiaassociated transcription factor (MiT) renal cell carcinoma (RCC) (AID 1963991). Particulars: CellTiter-Glo, 48 h; for z-score: stronger effect = lower value; for Potency: active = Z-AUC below -0.8 in all three lines. A digest of the protocol: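 Viability of three TFE3-fusion renal carcinoma lines measured by CellTiter-Glo after 48 h treatment with each of 1912 compounds at 11 concentrations. Responses scaled between DMSO (100%) and empty wells (0%) before curve fitting.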

Experiment [2] in a line: qHTS drug screen for cell cycle checkpoint inhibitors in PARPi-resistant BRCA-mutant ovarian cancer cell lines. (AID 1963452). The note with it: PEO1/OlaR viability, CellTiter-Glo luminescence, 96 h; for Z-AUC: stronger effect = lower value. Summed up: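 PEO1, PEO4 and PEO1/OlaR ovarian cancer cells, 600 per well, exposed 96 h at 37C to a dilution series. Viability read by CellTiter-Glo luminescence, normalized to DMSO and empty wells; activity summarized as Z-AUC.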
(In qHTS, concentration-response curves come from the screen itself.)

The mark [3] stands for this setting: TFE3-RCC UOK109 viability, measured here: UOK109 Z-AUC.
Where [4] appears, read: TFE3-RCC viability, measured here: UOK124 Z-AUC.
The mark [5] stands for this setting: TFE3-RCC viability, measured here: UOK145 Z-AUC.

Each structure is given as a SMILES string. Inconclusive results are not listed. Activity calls are given as the source filed them. Calls follow the shape of the full dose curve.
Potency is read from the fitted curve at half-maximal effect.

`NC(=O)c1ncn([C@@H]2O[C@H](CO)[C@@H](O)[C@@H]2O)c1O`: the z-score in experiment [1] (setting [3]) was 0.702; in experiment [1] (setting [4]), 0.298; in experiment [1] (setting [5]), 0.0692.

With `N#CC(=C(O)c1ccc(Cl)cc1Cl)c1nc2cc(Cl)ccc2c(=O)[nH]1`, the z-score in experiment [1] (setting [3]) turned out to be 0.465; in experiment [1] (setting [4]), 1.29; in experiment [1] (setting [5]) it was 0.266.

For the molecule `COc1cc([C@@H]2c3cc4c(cc3[C@H](O)[C@H]3COC(=O)[C@@H]23)OCO4)cc(OC)c1OC`, the Potency in experiment [2] is 1230 nM (active); in experiment [1] (TFE3-RCC UOK109 viability), 83.3 nM (active). In addition, the Z-AUC in experiment [2] (measured here: PEO1 parental Z-AUC) was -1.51; in experiment [2] (measured here: PEO4 Z-AUC), -1.58. The z-score was -1.41 in experiment [1] (setting [3]), -1.77 in experiment [1] (setting [4]) and -1.2 in experiment [1] (setting [5]).

`Nc1nc(=O)n([C@H]2CSC(CO)O2)cc1F` (some centres undefined): the z-score in experiment [1] (setting [3]) turned out to be 0.159; in experiment [1] (setting [4]), 0.427; in experiment [1] (setting [5]), 0.298.

Turning to `Cc1ccc(O)c(C(CCN(C(C)C)C(C)C)c2ccccc2)c1` (centres undefined), the results for the z-score in experiment [1] (setting [3]), in experiment [1] (setting [4]) and in experiment [1] (setting [5]) were 0.603, 0.794 and 0.77, respectively.

Turning to `O=C(O)C(=O)Nc1cccc(C2=NN=N[N]2)c1`, the z-score in experiment [1] (setting [3]) came out at 0.225; in experiment [1] (setting [4]), 0.525; in experiment [1] (setting [5]), 0.0651.

Consider `CC(=O)NC(CS)C(=O)O` (centres undefined), for which the z-score in experiment [1] (setting [3]) is 0.609; in experiment [1] (setting [4]), 0.0619; in experiment [1] (setting [5]) it was 0.159.

For the molecule `CN[C@@H]1C[C@H]2O[C@@](C)([C@H]1OC)n1c3ccccc3c3c4c(c5c6ccccc6n2c5c31)C(=O)N[C@H]4O`, in experiment [1] (TFE3-RCC UOK109 viability), the Potency was 1480 nM (active). Further, the z-score is -1.4 in experiment [1] (setting [3]), -2.32 in experiment [1] (setting [4]) and -1.88 in experiment [1] (setting [5]).

For `Cc1onc(-c2ccccc2)c1C(=O)N[C@@H]1C(=O)N2[C@@H](C(=O)O)C(C)(C)S[C@@H]12`, the z-score amounted to 2.05 in experiment [1] (setting [3]), 0.727 in experiment [1] (setting [4]) and 1.83 in experiment [1] (setting [5]).

As to `C[C@]12C=CC(=O)N[C@@H]1CC[C@H]1[C@H]3CC[C@@H](C(=O)Nc4cc(C(F)(F)F)ccc4C(F)(F)F)[C@@]3(C)CC[C@@H]12`, the z-score in experiment [1] (setting [3]) came to 0.94; in experiment [1] (setting [4]), 0.86; in experiment [1] (setting [5]), 0.116.

As to `O=C1NC(=O)C(=Cc2ccc3nccc(-c4ccncc4)c3c2)S1`, the Potency in experiment [1] (TFE3-RCC UOK109 viability) is 833 nM (active). The z-score in experiment [1] (setting [3]) is -1.04; in experiment [1] (setting [4]), -1.39; in experiment [1] (setting [5]) it was -1.83.

With `O=C(C=Cc1ccc(CN(CCO)CCc2c[nH]c3ccccc23)cc1)NO`, the Potency in experiment [1] (TFE3-RCC UOK109 viability) is 590 nM (active). The z-score in experiment [1] (setting [3]) was -1.47; in experiment [1] (setting [4]) it was -3.24; in experiment [1] (setting [5]), -1.37.

With `C=C1C[C@@]2(O)O[C@@]3(C[C@H]2C(C)C)[C@H](C)CC[C@H]13`, the z-score in experiment [1] (setting [3]) was determined as 0.729; in experiment [1] (setting [4]), 0.339; in experiment [1] (setting [5]), 0.0529.

On to `CC(=O)[C@]1(O)Cc2c(O)c3c(c(O)c2[C@@H](O[C@H]2C[C@H](N)[C@@H](O)[C@H](C)O2)C1)C(=O)c1ccccc1C3=O`, for which, in experiment [1] (TFE3-RCC UOK109 viability), the Potency is 332 nM (active). Besides, the z-score was -1.95 in experiment [1] (setting [3]), -1.91 in experiment [1] (setting [4]) and -1.45 in experiment [1] (setting [5]).

As to `COc1cc2c(Nc3ccc(Cl)c(Cl)c3F)ncnc2cc1OCC1C[C@@H]2CN(C)C[C@H]2C1`, in experiment [1] (TFE3-RCC UOK109 viability), the Potency was 9350 nM (active). The z-score in experiment [1] (setting [3]) was -3.52; in experiment [1] (setting [4]) it was -1.85; in experiment [1] (setting [5]), -1.7.
